Measurements from PubChem BioAssay AID1159580 (chemical genetic matrix, 2015).
About 2,000 (36%) of roughly 5,500 compounds were called active. About 18% were inconclusive and are not listed. Cut-off read from the data, not from the text of the source: active = normalized growth mostly below about 0.91 (no sharp cut-off); inconclusive = no clear call, values can overlap the other calls; inactive = mostly above about 0.92. The list shows a part of the results.

Assay: chemical genetic growth profiling, strain panel (AID 1159580);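 note: tested at 20 µM; growth read once vehicle control cultures reached saturation at 30 °C; 1 = growth at the plate median or of vehicle wells; lower values mean less growth of the strain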
Details: growth OD

Measured: normalized growth

O=C(/C=C/c1ccc(O)c(O)c1)O[C@@H]1C[C@](O)(C(=O)O)C[C@@H](O)[C@H]1O
inactive: S. cerevisiae deletion strains, locus YKL009W, strain mrt4, hits give low values 1.04 | S. cerevisiae deletion strains, locus YKL068W, hits give low values 1.01 | S. cerevisiae deletion strains, locus YKL085W, strain MDH1 (second series), hits give low values 1 | S. cerevisiae deletion strains, locus YKL085W, strain MDH1, hits give low values 1 | S. cerevisiae deletion strains, locus YKL160W, strain elf1, hits give low values 1.03 | S. cerevisiae deletion strains, locus YKR001C, strain vps1, hits give low values 1.03 | S. cerevisiae deletion strains, locus YKR026C, strain gcn3, hits give low values 0.973 | S. cerevisiae deletion strains, locus YKR091W, strain srl3, hits give low values 0.992 | S. cerevisiae deletion strains, locus YLL001W, strain dnm1, hits give low values 0.99 | S. cerevisiae deletion strains, locus YLL026W, hits give low values 0.985 | S. cerevisiae deletion strains, locus YLL041C, strain sdh2, hits give low values 0.974 | S. cerevisiae deletion strains, locus YLR027C, strain aat2, hits give low values 0.999 | S. cerevisiae deletion strains, locus YLR039C, strain RIC1, hits give low values 1.05 | S. cerevisiae deletion strains, locus YLR058C, strain SHM2, hits give low values 1.01 | S. cerevisiae deletion strains, locus YLR102C, strain apc9, hits give low values 1.01 | S. cerevisiae deletion strains, locus YLR113W, strain HOG1, hits give low values 1 | S. cerevisiae deletion strains, locus YLR221C, strain rsa3, hits give low values 0.972 | S. cerevisiae deletion strains, locus YLR258W, strain gsy2, hits give low values 0.985 | S. cerevisiae deletion strains, locus YLR262C, strain YPT6 (second series), hits give low values 0.996 | S. cerevisiae deletion strains, locus YLR262C, strain YPT6, hits give low values 1.11 | S. cerevisiae deletion strains, locus YLR268W, strain sec22, hits give low values 1.05 | S. cerevisiae deletion strains, locus YLR320W, strain mms22, hits give low values 0.969 | S. cerevisiae deletion strains, locus YLR330W, strain CHS5, hits give low values 1.01 | S. cerevisiae deletion strains, locus YLR342W, strain FKS1 (second series), hits give low values 0.998 | S. cerevisiae deletion strains, locus YLR342W, strain FKS1, hits give low values 0.988 | S. cerevisiae deletion strains, locus YLR357W, strain rsc2, hits give low values 1 | S. cerevisiae deletion strains, locus YLR370C, strain arc18, hits give low values 0.986 | S. cerevisiae deletion strains, locus YLR371W, strain rom2, hits give low values 1.01 | S. cerevisiae deletion strains, locus YLR384C, strain iki3, hits give low values 0.96 | S. cerevisiae deletion strains, locus YLR418C, strain cdc73, hits give low values 0.992 | S. cerevisiae deletion strains, locus YML016C, strain PPZ1, hits give low values 1 | S. cerevisiae deletion strains, locus YML032C, strain rad52, hits give low values 0.999 | S. cerevisiae deletion strains, locus YML120C, strain ndi1, hits give low values 0.993 | S. cerevisiae deletion strains, locus YML124C, strain tub3, hits give low values 1.01 | S. cerevisiae deletion strains, locus YMR058W, strain fet3, hits give low values 0.978 | S. cerevisiae deletion strains, locus YMR078C, strain ctf18, hits give low values 1.02 | S. cerevisiae deletion strains, locus YMR125W, strain sto1, hits give low values 0.99 | S. cerevisiae deletion strains, locus YMR129W, hits give low values 0.991 | S. cerevisiae deletion strains, locus YMR205C, strain PFK2, hits give low values 1.03 | S. cerevisiae deletion strains, locus YMR223W, strain ubp8, hits give low values 1 | S. cerevisiae deletion strains, locus YMR231W, strain pep5, hits give low values 0.971 | S. cerevisiae deletion strains, locus YMR263W, strain SAP30, hits give low values 1.01 | S. cerevisiae deletion strains, locus YMR307W, strain GAS1, hits give low values 0.959 | S. cerevisiae deletion strains, locus YNL067W, strain RPL9B, hits give low values 1.04 | S. cerevisiae deletion strains, locus YNL071W, strain lat1, hits give low values 0.987 | S. cerevisiae deletion strains, locus YNL128W, strain TEP1, hits give low values 1.04 | S. cerevisiae deletion strains, locus YNL153C, strain GIM3, hits give low values 1.02 | S. cerevisiae deletion strains, locus YNL183C, strain NPR1, hits give low values 0.957 | S. cerevisiae deletion strains, locus YNL209W, strain ssb2, hits give low values 0.991 | S. cerevisiae deletion strains, locus YNL233W, strain BNI4, hits give low values 1.02 | S. cerevisiae deletion strains, locus YNL248C, strain rpa49, hits give low values 0.982 | S. cerevisiae deletion strains, locus YNL250W, strain rad50, hits give low values 1.03 | S. cerevisiae deletion strains, locus YNL271C, strain bni1, hits give low values 1.01 | S. cerevisiae deletion strains, locus YNL298W, strain CLA4, hits give low values 1.02 | S. cerevisiae deletion strains, locus YNL307C, strain MCK1, hits give low values 1.02 | S. cerevisiae deletion strains, locus YNL322C, strain KRE1 (second series), hits give low values 0.976 | S. cerevisiae deletion strains, locus YNL322C, strain KRE1, hits give low values 1 | S. cerevisiae deletion strains, locus YNR049C, strain mso1, hits give low values 0.973 | S. cerevisiae deletion strains, locus YNR052C, strain pop2, hits give low values 1.01 | S. cerevisiae deletion strains, locus YOL006C, strain TOP1, hits give low values 1.15 | S. cerevisiae deletion strains, locus YOL012C, strain htz1 0.974 | S. cerevisiae deletion strains, locus YOL147C, strain pex11, hits give low values 1.02 | S. cerevisiae deletion strains, locus YOR001W, strain rrp6, hits give low values 0.925 | S. cerevisiae deletion strains, locus YOR061W, strain CKA2, hits give low values 1.01 | S. cerevisiae deletion strains, locus YOR069W, strain VPS5, hits give low values 1.01 | S. cerevisiae deletion strains, locus YOR070C, strain gyp1, hits give low values 0.985 | S. cerevisiae deletion strains, locus YOR080W, strain dia2, hits give low values 0.983 | S. cerevisiae deletion strains, locus YOR083W, strain WHI5, hits give low values 1.04 | S. cerevisiae deletion strains, locus YOR106W, strain vam3, hits give low values 1 | S. cerevisiae deletion strains, locus YOR136W, strain idh2, hits give low values 1.03 | S. cerevisiae deletion strains, locus YOR144C, strain elg1, hits give low values 1.01 | S. cerevisiae deletion strains, locus YOR184W, strain ser1, hits give low values 1 | S. cerevisiae deletion strains, locus YOR231W, strain MKK1, hits give low values 1.02 | S. cerevisiae deletion strains, locus YOR265W, strain rbl2, hits give low values 0.999 | S. cerevisiae deletion strains, locus YOR270C, strain vph1, hits give low values 0.924 | S. cerevisiae deletion strains, locus YOR290C, strain snf2, hits give low values 1.01 | S. cerevisiae deletion strains, locus YOR316C, strain cot1, hits give low values 1.02 | S. cerevisiae deletion strains, locus YPL051W, strain arl3, hits give low values 0.999 | S. cerevisiae deletion strains, locus YPL055C, strain LGE1, hits give low values 1.03 | S. cerevisiae deletion strains, locus YPL078C, strain atp4, hits give low values 1.02 | S. cerevisiae deletion strains, locus YPL106C, strain sse1, hits give low values 0.995 | S. cerevisiae deletion strains, locus YPL240C, strain hsp82, hits give low values 0.969 | S. cerevisiae deletion strains, locus YPL256C, strain CLN2, hits give low values 1.01 | S. cerevisiae deletion strains, locus YPR119W, strain clb2, hits give low values 1.01 | S. cerevisiae deletion strains, locus YPR141C, strain kar3, hits give low values 1.01 | S. cerevisiae deletion strains, locus YPR163C, strain tif3, hits give low values 1.03 | S. cerevisiae deletion strains, locus YPR167C, strain met16, hits give low values 1.01 | S. cerevisiae deletion strains, strain wtn01, hits give low values 1.05 | S. cerevisiae strains, strain wild type, hits give low values 1.01
